{"source": "PubChem BioAssay AID2284124", "about": "(EPA ToxCast)", "note": "Active and inactive are the calls of the source. The calls were made as follows: active = hit-call score of the fitted dose curve at least 0.9, where 1 is the maximum; inactive = score below 0.9.", "data": [{"system": "guinea pig Atrial Natriuretic Factor (ANF, Non-Selective), gene 100135578", "assay": "ERF_TW_GPCR_gANPA: Eurofins (ERF) Binding Assay for guinea pig Atrial Natriuretic Factor (ANF, Non-Selective)", "procedure": "ERF_TW_GPCR_gANPA is a biochemical, single-readout assay that uses extracted gene-proteins in a cell-free assay. Measurements were taken 1 hour after chemical dosing in a 96-well plate. See Atrial Natriuretic Factor (ANF, Non-Selective) Guinea Pig Binding Assay, Panlabs.ERF_TW_GPCR_gANPA is an assay component calculated from the ERF_TW_GPCR_gANPA assay. It is designed to measure radioligand binding using a type of binding reporter as detected by scintillation counting with radiometry technology.Data from the assay component ERF_TW_GPCR_gANPA was analyzed at the assay endpoint, ERF_TW_GPCR_gANPA, in the positive analysis fitting direction relative to DMSO as the negative control and baseline of activity. Using a type of binding reporter, loss-of-signal activity can be used to understand changes in binding as they relate to gene ANPA. To generalize the intended target to other relatable targets, this assay endpoint is annotated to the gpcr intended target family, where the subfamily is guanylyl cyclase.\nThis assay measures binding of Atrial Natriuretic Peptide to sites associated with the ANF. Guinea pig striatal membranes are prepared in Tris-HCl buffer pH 7.4. A 24 ug aliquot of membrane is incubated with 16 pM Atrial Natriuretic Peptide for 60 minutes at 4C. Non-specific binding is estimated in the presence of 0.1 uM ANF.", "values": [{"compound": "O=C(/C=C/c1ccc(O)cc1)CC(=O)/C=C/c1ccc(O)cc1", "outcome": "inactive"}]}]}
